Pf Dd2 inh = blocks in vitro growth of P. falciparum Dd2; Potency, µM (series often up to 28.9 µM), without a hit: at the highest dose activity, negative = inhibition, hits mostly inhibitors; P. falciparum Dd2 growth, SYBR Green, 72 h; hit rate 4.3% among 120,000; active = well fitted inhibition curve with a large enough effect;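 note: plate controls were DMSO vehicle for no effect and reference drug for full effect; nearly all actives have a fitted effect of over 65% in size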
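Readout: SYBR Green fluorescence, 485 nm excitation, 535 nm emission, after ~16 h lysis at 37C. Before that, Dd2-infected red cells (2.5% hematocrit) grew 72 h with compound, 29 uM top final concentration.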
* marks the source's active call; other numbers are inactive results; i = inactive; [ ] = another dose, or the depositor's remark. Only a selection was taken, and hits are over-represented in it overall. Potency is the fitted concentration of half-maximal effect.

SMILES | Pf Dd2 inh
COCC(=O)NCC1c2cc(OC)c(OC)cc2CCN1C(=O)Nc1cccc(F)c1 (stereo not given) | i
O=C(OCc1ccccc1)N1CCOCC12CCN(Cc1ccncc1)CC2 | -19%[44.1 µM]
COCCN1C(=O)CS(=O)(=O)C12CCN(C(=O)Cc1ccccc1C)CC2 | 3%
O=C(Nc1ccc(F)c(F)c1)C1CCN(C(=O)c2ncn3c2COC(c2ccccc2)C3)CC1 (stereo not given) | -16%
O=C([C@@H]1C[C@H](Oc2cccnc2)CN1C(=O)CC1CCCCC1)N1CCCC1 | i
CCCS(=O)(=O)N1CCCC(C(=O)NCc2ccccc2)CCNC(=O)CC1 (stereo not given) | 26%
CCN1c2cc(C(=O)NCc3ccc(F)cc3)ccc2C(=O)N2CCCCCC21 (stereo not given) | i
COc1ccc(C(=O)N2CCCC(c3nc(-c4cccnc4)no3)CCNC(=O)CC2)cc1 (stereo not given) | -27%
O=C(NC1CCN(c2cc(-c3ccc(Cl)cc3)[nH]n2)C1)c1ccncc1 (stereo not given) | i
Cc1cccc(NC(=O)Cn2c(=O)n(CC3CCC(C(=O)NCCc4ccccc4)CC3)c(=O)c3ccccc32)c1C (stereo not given) | i
O=C(NCCCn1cccn1)c1cccnc1N1CC2CC(C1)[C@H]1CCCC(=O)N1C2 (stereo not given in full) | -18%
Cc1cccc(C)c1NC(=O)c1ccc2c(c1)nnn2C1CCCC1 | 10%
COc1cccc2sc(N(Cc3cccnc3)C(=O)Cc3ccccc3)nc12 | i
CCC(=O)N1CCN(c2nc3c(s2)CN(C(=O)CC)CC3)CC1 | -15%
O=C(NCc1ccc(Cl)cc1)C1CCCN(c2cnn(Cc3ccccc3)c(=O)c2)C1 (stereo not given) | 11µM*
COc1ccc(C(CNC(=O)c2ccc(F)cc2)N2CCCC2)cc1 (stereo not given) | -4%
Cc1cc(CN2CCC3(CC(c4cccc(C(F)(F)F)c4)=NO3)C2)no1 (stereo not given) | -27%
Cc1c(Cl)cccc1NC(=O)c1cc2n(n1)CC(c1ccc(Cl)cc1)OC2 (stereo not given) | 17%
O=C(c1cccc(F)c1)N1CCC(Oc2ccccc2)C1 (stereo not given) | 0%
CCCNC(=O)N1CCC(n2c(C)cnc2C2CC2)CC1 | -23%
Cc1cc(C(=O)N2CCN(c3cccc(Cl)c3)CC2)c2c(C)nn(-c3ccccc3Cl)c2n1 | 11µM*
O=C(Cc1cccc(F)c1)NC1CCN(C(=O)N2CC3CC(C2)[C@H]2CCCC(=O)N2C3)CC1 (stereo not given in full) | 14%
CC(C)c1ccc(NC2=N[C@H]3[C@@H](O)[C@H](O)C[C@H](C(=O)NC4CCCC4)[C@H]3S2)cc1 | -22%[44.1 µM]
Cc1ccc(C(=O)N2CCN(C(=O)c3nnn4c3COC(c3ccc(F)cc3)C4)CC2)cc1C (stereo not given) | 7.1µM*
COc1cc(CN2CCN(Cc3cnc(C)s3)CC2CCO)cc(OC)c1 (stereo not given) | -8%
SMILES | Pf Dd2 inh
CCOC(=O)C1=C(CNCc2ccc(Cl)cc2)NC(=O)NC1c1ccccc1 (stereo not given) | -8%
CC[C@@H]1[C@@H](NC(=O)CC2Cc3ccccc3C2)[C@@H]2CCO[C@H]12 | -3%
O=C(c1ccccc1)N1CC[C@H](c2nc3ccc(F)cc3[nH]2)C1 | -9%[44.1 µM]
CC(=O)N1CCC(C2CCN(Cc3ccc(C)cn3)C2)CC1 (stereo not given) | -7%
CN(CCO)CC1(O)CCCN(Cc2cccc(F)c2F)C1=O (stereo not given) | i
CN1CCC2(CC1)Cc1ccccc1CN([S+](C)(=O)[O-])C2 | -27%
CC1=C[C@@H](CO)[C@H](C(C)C)C[C@H]1CC(=O)NCc1ccc(F)cc1 | 8%[44.1 µM]
COc1ccc(CCNC(=O)CN2C(=O)NC3(CCC(C)CC3)C2=O)cc1OC (stereo not given) | i
CN(Cc1ncc[nH]1)c1ccc(-c2nc(CCCc3ccccc3)no2)cn1 | 4.5µM*
COc1cccc(CN2CC3(CCN(C(=O)CSC(C)C)CC3)CC2=O)c1 | -3%
CN(Cc1cn(-c2ccccc2)nn1)Cc1cnc2ccccn12 | 0%
CCOc1cc(=O)n2c(c1C(=O)NCCCN1CCCCC1)CCCCC2 | 5%
CCN(CC)c1ccc2cc(-c3nnc(-c4cccc(Cl)c4)o3)c(=O)oc2c1 | -2%
COCCNC(=O)CCCN1C(=O)COc2ccc(C(=O)COc3ccc(Cl)c(C)c3)cc21 | i
CCC(=O)N1CCN(c2nc3c(s2)CC(C(=O)NCc2ccc(F)cc2)CC3)CC1 (stereo not given) | -29%
O=C1NC2(CCCN(Cc3ccccc3)C2)Oc2ccccc21 (stereo not given) | 13µM*
COc1cccc(S(=O)(=O)N2CCC3(CC2)CC(OCC2CC2)CCO3)c1 (stereo not given) | -2%
CN(C)C(=O)c1ccc(OC2CCN(C(=O)c3c(F)cccc3F)CC2)nc1 | 17%
CCCN(C)C(=O)c1cn2cc(-c3cccc(Cl)c3)n(CC=C(C)C)c(=O)c2n1 | 13µM*
O=C(NCCN1CCOC1=O)c1cc(COc2ccccc2F)[nH]n1 | -10%
Cc1nc2c(NS(=O)(=O)c3cccc(C#N)c3)cccn2n1 | 3%
O=C(c1ccccc1)N1CCn2c(nn(-c3ccc(F)cc3F)c2=O)C1 | 5%
Cc1ccc(C)c2sc(N3CCN(C(=O)c4ccco4)CC3)nc12 | 9%
CCOC(=O)C1CCCN(C(=O)CC(c2ccc3c(c2)OCO3)c2cn(CC)c3ccccc23)C1 (stereo not given) | 7.1µM*
COc1ccc(C(C)NC(=O)C2CCN(C(=O)c3ncn4c3COC(c3ccccc3)C4)CC2)cc1 (stereo not given) | 7.9µM*
SMILES | Pf Dd2 inh
COC(=O)c1ccccc1NC(=O)Cc1noc2ccc(C)cc12 | 16%
COc1ccc(S(=O)(=O)N2CCC(CC(=O)NCc3ccccc3)C2)cc1OC (stereo not given) | i
COc1ccc(NC(=O)Cn2c(=O)n(-c3ccc(F)cc3)c(=O)c3c2cc(C)n3C)c(OC)c1 | -19%
COC(=O)c1ccc(NC(=O)c2c(NCc3ccc(OC)c(OC)c3)sc3c2CCCC3)cc1 | 11µM*
COc1ccc(-c2noc([C@@H]3CCCN3C(=O)Cc3ccc(F)cc3)n2)cc1OC | -19%
Cc1noc(C)c1-c1cnc2[nH]cc(CC(=O)NCc3cccnc3)c2c1 | -11%[44.1 µM]
CCCCOc1ccc(C(=O)N2CCC[C@H]2c2nc(-c3ccc(OC)cc3)no2)cc1 | 11µM*
COc1cc(Cl)ccc1C(=O)N1CCC(OC2CCN(C)CC2)CC1 | i
O=C(CN1C(=O)NC2(CCOCC2)C1=O)NCc1ccccc1 | 46%
CC(=O)Nc1ccc(S(=O)(=O)N2CC[C@H](c3nc4ccccc4o3)C2)cc1 | i
O=C(c1ccc(Br)o1)N1CCCN(c2cc(-c3ccc(Cl)cc3)[nH]n2)CC1 | -14%
COCCNC(=O)CC[C@]12CC[C@](C)(O)C[C@H]1C(C)(C)C[C@@H]2NC1CCN(C(C)=O)CC1 | 11%
CCOC(=O)N1CCc2c(sc3c2c(=O)n(CCc2ccccc2)c(=O)n3Cc2ccc(C)cc2C)C1 | 2.5µM*
CC(C)(C)OC(=O)N1CC(c2ccccc2)C1 | i
COC(=O)[C@H](Cc1ccc(OC)cc1)NC(=O)[C@@H]1CNCCN1S(=O)(=O)c1ccccc1 | i
NC(=O)CN1C(=O)CO[C@H]2CN(CC3CCCCC3)C[C@H]21 | -16%[44.1 µM]
